Only some compounds are listed: those with a hit (about 11% of all), similar ones and a draw of the others.
KDM4E inh = blocks human JMJD2E demethylase activity | 1.6% of 230,000 active | JMJD2E catalytic domain, FDH-coupled NADH fluorescence (FDH is formaldehyde dehydrogenase) | B2RXH2 | Potency, µM (titrated, usually from 57.1 µM), without a hit: at the highest dose activity change, negative = inhibition, usual class: inhibitors;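 further: potency means the concentration at half of the fitted maximal effect; 0% = wells with enzyme and -100% = buffer wells without enzyme; nearly all actives have a fitted effect of over 50% in size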
HPGD block = HPGD (human) dehydrogenase inhibition; 4.3% of 150,000 active; purified HPGD, NADH fluorescence kinetic, PGE2 substrate; P15428; AID 894; Potency, µM, inactives show at the highest dose activity change, negative = inhibition, hits mostly inhibitors; further: potency means the concentration at half of the fitted maximal effect
Target sequence (P15428 whole entry, looked up): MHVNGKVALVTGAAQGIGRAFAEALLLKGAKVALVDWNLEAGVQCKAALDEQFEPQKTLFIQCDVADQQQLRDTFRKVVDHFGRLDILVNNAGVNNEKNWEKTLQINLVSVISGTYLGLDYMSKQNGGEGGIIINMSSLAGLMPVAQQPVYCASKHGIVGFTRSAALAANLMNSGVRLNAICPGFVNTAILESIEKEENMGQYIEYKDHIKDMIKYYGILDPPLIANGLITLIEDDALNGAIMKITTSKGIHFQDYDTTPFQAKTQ
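20 nM HPGD preincubated 15 min at room temperature with compound in 50 mM Tris-HCl pH 8, 0.01% Tween 20. Started with 1 mM NAD+ and 30 uM prostaglandin E2; NADH fluorescence (360/450 nm) read 5 times over 30-s intervals, last minus first.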
PNC assembly inh = perinucleolar compartment assembly inhibition; 3.1% of 140,000 active; activity change (PNC), negative = inhibition, % at 10 µM; PC3M PTB-GFP, PNC prevalence imaging, 16 h; hits give low values; AID 2417;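 active means readout at or below -70, meaning at least 70% loss of cells showing the perinucleolar compartment, a nuclear body marking cancer cells; inconclusive means readout between -30 and a set limit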;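 further: plate controls were DMSO wells for no effect and camptothecin positive control wells for full effect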
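Compounds are pinned in duplicate onto adhered PC3M cells stably expressing GFP-tagged PTB and incubated 16 h at 37 C. Cells are then fixed, nuclei stained with Hoechst, and PNC-positive cells counted.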
ALDH1A1 inh = ALDH1A1 (human) enzyme inhibition; Purified ALDH1A1, NADH fluorescence, propionaldehyde substrate; Potency, µM (titrated, usually from 75.3 µM), for the others: at the top dose activity, negative = inhibition, most hits filed as inhibitors; 7.3% of 220,000 active; AID 1030;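 further: potency means the concentration at half of the fitted maximal effect; plate controls were no enzyme wells and a reference inhibitor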
* hit, by the source's call; [ ] = another dose, or the depositor's remark. Unless noted, the call rests on the fitted dose curve; in most records, active means well fitted inhibition curve with a large enough effect (not every such curve was filed as active); inconclusive means small, poorly fitted or top-dose-only effect, or another doubt; inactive means no such curve, though single readings can be large or run the other way. Unless noted, on the % scale 0 is the no-effect control and ±100 the full control effect.

For Cc1ccc(C(=O)c2coc3c2C(=O)C(=O)c2ccccc2-3)cc1 the results were KDM4E inh inconclusive, HPGD block inconclusive, PNC assembly inh 21 and ALDH1A1 inh 20µM*.
`Cc1ccc(-n2c(C(C)C)nc3oc4ccccc4c(=O)c3c2=O)cc1` gave KDM4E inh 3%.
`COc1cc(C2CC(=O)N3CN(Cc4ccco4)CSC3=C2C#N)ccc1OCc1ccccc1` (configuration not stated) gave KDM4E inh inconclusive, HPGD block 25µM*, PNC assembly inh -23 and ALDH1A1 inh 7.9µM*.
`CCCCn1c(N)c(N(CCOC)C(=O)COc2ccc(Cl)cc2)c(=O)[nH]c1=O` gave KDM4E inh 2% and ALDH1A1 inh 12%.
Cc1ccn2cc(-c3ccc(NS(=O)(=O)c4ccccc4)cc3)nc2c1 was read as KDM4E inh -3%, HPGD block 22µM*, PNC assembly inh 18 and ALDH1A1 inh -5%.
For Clc1cccc(Cl)c1-c1noc(CN2CCOCC2)n1 the results were KDM4E inh 13% and ALDH1A1 inh -4%.
For CS(=O)(=O)N(Cc1ccc(C(=O)NC2CCCC2)cc1)c1ccccc1 the results were KDM4E inh -4% and ALDH1A1 inh -9%.
Screening C[C@@H](CNC(N)=O)NC(N)=O returned HPGD block -17% and ALDH1A1 inh 4%[13.5 µM].
`Fc1ccc(-n2cc(CNCCc3cccnc3)c(-c3ccccc3Cl)n2)cc1` gave KDM4E inh -18% and ALDH1A1 inh inconclusive.
For Cc1ccc(NC2SC(=O)N(Cc3cccc(C(=O)O)c3)C2=O)c(C)c1 (configuration not stated) the results were KDM4E inh 7%.
`COc1ccc(CC(=O)N2CC3(C)CC2CC(C)(C)C3)cc1` (configuration not stated) gave KDM4E inh -1%, HPGD block -30%, PNC assembly inh -10 and ALDH1A1 inh inconclusive.
CC1=C(C(=O)Nc2ccccc2C(F)(F)F)C(c2ccc(C)s2)NC(=S)N1 (configuration not stated) was read as KDM4E inh -5% and ALDH1A1 inh 0.63µM*.
`CCOC(=O)C1CCN(Cc2ccc(F)c(F)c2)CC1` gave KDM4E inh -12%, HPGD block -3%, PNC assembly inh -101* and ALDH1A1 inh inconclusive.
For CNC(=S)N1CCN(c2cccc(OC)c2)CC1 the results were KDM4E inh -1%, HPGD block -18%, PNC assembly inh 49 and ALDH1A1 inh -11%.
`Cn1c(=S)[nH]c2scc(-c3cccs3)c2c1=O` gave KDM4E inh inconclusive and ALDH1A1 inh 22µM*.
CN1C(=O)N(C)C2(c3ccccc3)Nn3c(s/c(=C/c4ccccc4F)c3=O)=NC12c1ccccc1 (configuration not stated) was read as KDM4E inh inconclusive, HPGD block -12%, PNC assembly inh -15 and ALDH1A1 inh 13%.
`COc1ccc(C(=O)C(c2ccccc2)N2CCOCC2)cc1` (configuration not stated) gave KDM4E inh -7%, HPGD block -13%, PNC assembly inh 5 and ALDH1A1 inh -13%.
For COc1ccc(OC)c(C2CC(=O)N3CN(c4ccccc4)CSC3=C2C#N)c1 (configuration not stated) the results were KDM4E inh inconclusive, HPGD block 7.1µM*, PNC assembly inh 34 and ALDH1A1 inh 7.9µM*.
CCCOc1ccc(N2C(=O)C3ON(c4ccccc4)C(CCC)C3C2=O)cc1 (configuration not stated) was read as KDM4E inh -3%, HPGD block -15%, PNC assembly inh -3 and ALDH1A1 inh 18µM*.
Screening Cc1cc2oc(=O)cc(-c3ccccc3)c2c(C)c1-c1cccc(N)c1 returned HPGD block -13% and ALDH1A1 inh 25µM*.
`CCc1ccc(NC(=O)C2CCN(S(=O)(=O)c3c(C)[nH]c(=O)[nH]c3=O)CC2)cc1` gave KDM4E inh 4%, HPGD block -3%, PNC assembly inh 71 and ALDH1A1 inh 16%.
`CCOC(=O)c1c(C)[nH]c(C)c1C(=O)CSc1nnc(-c2ccco2)n1Cc1ccccc1` gave KDM4E inh 9%, HPGD block -7%, PNC assembly inh 34 and ALDH1A1 inh 16µM*.
`CC1CCN(C(=O)COc2ccc(Nc3ccccc3)cc2)CC1` gave KDM4E inh -4% and ALDH1A1 inh inconclusive.
`Cc1c(Cl)c([N+](=O)[O-])nn1CCCC(=O)NC1CCCCC1` gave KDM4E inh -1% and ALDH1A1 inh -4%.
For CCCSc1cc(NCCOC(C)=O)c([N+](=O)[O-])c2nonc12 the results were KDM4E inh 0%, HPGD block -26%, PNC assembly inh 11 and ALDH1A1 inh 6%.
`S=c1[nH]nc(-c2cccs2)n1/N=C/c1c(Cl)cccc1Cl` gave KDM4E inh 0% and ALDH1A1 inh 16µM*.

From PubChem
